Screens from PubChem BioAssay.
esBAF inh: Bmi1 luciferase reporter increase in mESCs, primary screen, esBAF inhibitor project, mouse ES cells, Bmi1 luciferase knock-in, single point | 24 h; 100% = twice the neutral-well signal | hit rate 2% among 350,000 | reporter increase, % at 12.5 µM | AID 602393, 2012; in the data active means activation above about 40%; inconclusive means no clear call, values can overlap the other calls;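 further: 0% = median of the plate's neutral control wells and 100% = double that signal; a rise in the Bmi1 reporter signal indicates esBAF inhibition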
MITF TRPM1 HTS: activators of MITF-driven TRPM1 promoter reporter, primary screen, cell-based, SK-MEL-5, luciferase, single point. SK-MEL-5 TRPM1-promoter luciferase, 24 h; % of positive control, neutral wells = 0. activation, % at 12.5 µM. hit rate 0.75% among 300,000;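 active means mean activation of at least 80% with every replicate also reaching 80%; inconclusive means mean reaches 80% but some replicate falls short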;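 further: 0% = neutral control wells and 100% = parthenolide positive control wells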
SMARCA2 activ: SMARCA2 (BRM) function activators, primary screen, cell-based, luminescence, high throughput. hit rate 1% among 370,000. MG213 cells, MMTV-luciferase reporter, dexamethasone, overnight. activation, % at 9.1 µM; in the data active means activation above about 7.8%;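 further: 0% = vehicle wells and 100% = reference activator wells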
AF4-AF9 inh: inhibitors of AF4 peptide binding to AF9, primary screen, biochemical, AlphaScreen, biotin-AF4 peptide, FLAG-AF9, single point | hit rate 0.47% among 350,000 | Protein AF-9 (Homo sapiens), P42568 | inhibition, % at 10 µM | AID 651704, 2012;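 active means every replicate reaching a set inhibition limit, whatever the replicate mean, cut at about 25% in these data; inconclusive means mean inhibition reaches that limit but some replicates miss it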;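 further: 0% = plate neutral control median and 100% = total signal loss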
Target sequence (P42568 whole entry, looked up): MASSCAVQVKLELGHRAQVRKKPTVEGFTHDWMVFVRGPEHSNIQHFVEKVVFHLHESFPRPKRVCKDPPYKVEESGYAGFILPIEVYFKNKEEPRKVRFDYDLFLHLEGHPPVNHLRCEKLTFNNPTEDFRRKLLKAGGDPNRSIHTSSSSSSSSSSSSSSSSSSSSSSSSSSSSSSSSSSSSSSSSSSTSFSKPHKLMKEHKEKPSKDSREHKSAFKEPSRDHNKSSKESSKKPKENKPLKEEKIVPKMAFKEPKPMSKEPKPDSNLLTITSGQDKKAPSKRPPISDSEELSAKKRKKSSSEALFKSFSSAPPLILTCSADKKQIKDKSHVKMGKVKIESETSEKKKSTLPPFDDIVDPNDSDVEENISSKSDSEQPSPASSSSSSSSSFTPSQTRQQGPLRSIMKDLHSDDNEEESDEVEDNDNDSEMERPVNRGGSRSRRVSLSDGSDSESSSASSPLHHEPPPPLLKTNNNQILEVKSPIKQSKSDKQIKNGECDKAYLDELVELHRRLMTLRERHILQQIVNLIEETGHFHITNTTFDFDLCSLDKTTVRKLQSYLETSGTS
FGF22 binding: binders of human FGF22 protein, primary screen, FGF22 synaptogenesis inhibitor project, biophysical, thermal shift, single point. Fibroblast growth factor 22 (Homo sapiens), Q9HCT0. recombinant FGF22 thermal shift, SYPRO orange fluorescence; percent of sucrose octasulfate shift, DMSO zero. activity (Tm shift, normalised), % at 9.99 µM. hit rate 1.5% among 340,000;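 active means mean Tm shift, scaled 0 neutral to 100 positive control, at about 1.3% or above, every replicate too, limit read from the data; inconclusive means no clear call, values can overlap the other calls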
Wnt act: Wnt/beta-catenin pathway activators, primary screen, cell-based, plate reader, single point; Wnt/beta-catenin reporter cell assay, activator; activation, % at 9.35 µM; hit rate 1.2% among 300,000; in the data active means activation above about 30%, passing the limit was not always enough; inconclusive means no clear call, values can overlap the other calls;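 further: 0% = neutral control wells and 100% = positive control wells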
* marks the source's active call; other numbers are inactive results; ? = inconclusive; / = no result given. The list is not random: actives were taken first. Their share in the collection is about 4.3%.

SMILES | esBAF inh | MITF TRPM1 HTS | SMARCA2 activ | AF4-AF9 inh | FGF22 binding | Wnt act
CN1C(=O)c2cc(NS(=O)(=O)c3cccc(F)c3)ccc2OC[C@@H]2O[C@H](CC(=O)NCCN3CCCCC3)CC[C@@H]21 | 2 | / | / | / | / | /
C[C@@H]1CN([C@@H](C)CO)C(=O)Cc2cc(NC(=O)C3CC3)ccc2O[C@H]1CN(C)C(=O)Nc1ccc2c(c1)OCO2 | 0 | / | / | 1 | 0 | /
Brc1ccc(-c2csc(-c3c[nH]c4ccccc34)n2)cc1 | 67* | 20 | 5 | / | / | -2
COc1ccc2c3c(n(C)c2c1)[C@@H](CO)N(C(=O)C1CCOCC1)CC31CN(Cc2cccc(F)c2)C1 | / | / | / | 13 | / | /
CN(C)CCCN(C(=O)c1ccc2c(c1)CCCC2)c1nc2ccc(Cl)cc2s1 | / | 20 | -7 | 27* | -1 | /
COc1ccc(-c2noc(CSc3ccccc3)n2)cc1OC | 52* | ? | 2 | / | / | -3
NS(=O)(=O)c1ccc(NC(=O)COC(=O)COc2ccc(Cl)cc2)cc1 | / | -1 | 1 | -3 | 43* | -9
COc1ccc(N2CCN(CCCNC(=S)Nc3c(C)cccc3C)CC2)cc1 | -3 | -3 | -1 | 43* | 0 | 0
CCNC(=O)[C@@H]1[C@@H](CO)[C@@H]2Cn3c(ccc(C4=CCCC4)c3=O)[C@H]1N2C(=O)C1CC1 | -2 | / | / | 1 | 0 | /
Cc1ccc[n+](-c2nc3ccccc3nc2[N-]S(=O)(=O)c2ccccc2)c1 | 0 | 6 | -2 | -1 | 0 | 2
O=C(Nc1cccc(F)c1)N1C[C@H]2[C@@H](c3ccccc31)[C@@H](CO)N2C(=O)c1cccnc1 | 15 | / | / | 0 | 1 | /
O=C1C[C@H](C(=O)Nc2ccc(Cl)cc2)[C@@H](c2ccccc2)O1 | / | / | -3 | / | / | /
CCc1ccc(NC(=O)C(=O)NCC(O)c2ccccc2)cc1 (stereo unspecified) | / | 8 | -3 | -8 | 43* | /
O=C(NCc1ccccc1)c1cc(-c2cccc(O)c2)on1 | 68* | / | 4 | -13 | 0 | 20
C[C@H](CO)N1C[C@H](C)[C@@H](CN(C)C(=O)c2ccc(N3CCN(C)CC3)cc2)OCc2cn(nn2)CCCC1=O | -7 | / | -2 | 0 | 0 | -2
Cc1ccc2oc(-c3cccc(NC(=O)C4CCCO4)c3)nc2c1 (stereo unspecified) | 79* | 30 | 1 | / | / | /
Cn1c(=O)c2c(ncn2Cc2ccc(Cl)cc2)n(C)c1=O | 16 | 4 | -8 | -10 | 44* | -2
CCOC(=O)c1ccc(-n2ncc(C(=O)OCC)c2N)cc1 | 21 | 0 | 2 | / | / | 0
CC(C)C#Cc1cnc2c(c1)C(=O)N([C@H](C)CO)C[C@@H](C)[C@H](CN(C)C(=O)Nc1cccc(F)c1)O2 | 3 | / | / | 0 | 0 | /
COCC(=O)N1CCC2(CC1)CN(C(=O)Nc1ccccc1F)[C@H](CO)c1[nH]c3cc(OC)ccc3c12 | / | / | / | 0 | 0 | /
O=C1C(C=NCCCn2ccnc2)=C(O)c2ccccc21 | 53* | -5 | -3 | / | / | -3
COCCCNC(=O)C[C@H]1C[C@@]2(C(=O)OC)C(=C[C@H](C3CCCC3)O[C@@H]2C)N(Cc2cccc3ccccc23)C1=O | / | / | -2 | / | / | /
Cc1ccccc1OCc1nc2c3cnn(C)c3ncn2n1 | 66* | / | 4 | / | / | 22
COc1ccc(S(=O)(=O)N(C)C[C@H]2OCCCC[C@H](C)Oc3ccc(NC(=O)C4CCCCC4)cc3C(=O)N([C@@H](C)CO)C[C@@H]2C)cc1 | 0 | / | / | 0 | / | /
NC(=O)C1CCN(C(=O)c2ccc3c(=O)n(Cc4ccco4)c(SCC(=O)c4ccccc4)nc3c2)CC1 | -5 | 13 | 0 | 5 | 44* | 0
SMILES | esBAF inh | MITF TRPM1 HTS | SMARCA2 activ | AF4-AF9 inh | FGF22 binding | Wnt act
O=C(N/N=C/c1cc2c(cc1Br)OCO2)c1cccnc1 | / | 0 | 3 | -1 | 43* | 4
c1cncc(CNc2ncnc3ccc(-c4cccnc4)cc23)c1 | -6 | 6 | 0 | 0 | 45* | -2
COc1ccc(OC)c(Nc2nc(-c3cccs3)cs2)c1 | 8 | 14 | 3 | / | / | 10
O=C(CSc1ncn[nH]1)NC1CCCc2ccccc21 (stereo unspecified) | / | -4 | -5 | -6 | 43* | -2
CC(=O)c1c(O)c(C)c(O)c2c1OC1=CC(=O)/C(=C(/C)N)C(=O)C12C (stereo unspecified) | -14 | / | -1 | -2 | 0 | -2
CN(C)Cc1cn(CC[C@H]2CC[C@@H](NS(=O)(=O)c3ccc(-c4ccccc4)cc3)[C@H](CO)O2)nn1 | 1 | / | / | -2 | 0 | /
C[C@H](CO)N1C[C@H](C)[C@@H](CN(C)S(=O)(=O)c2cn(C)cn2)OCCCC[C@H](C)Oc2ccc(NS(=O)(=O)c3cn(C)cn3)cc2C1=O | 1 | / | / | -11 | 0 | /
CC(C)c1ccc(Nc2nnc(SCC(=O)NCC3CCCO3)s2)cc1 (stereo unspecified) | 8 | 37 | 1 | 0 | 0 | 47*
Cc1ccc2c(c1)c1nc3ccccc3nc1n2CCN1CCOCC1 | 60* | / | -1 | / | / | /
O=C(Nc1cccc(-c2ccc(N3CCOCC3)nn2)c1)c1ccc([N+](=O)[O-])cc1 | 52* | 99* | 3 | -2 | 0 | 31*
O=C(CNC(=O)c1cccs1)c1ccc(Br)cc1 | 26 | 123* | 2 | -1 | 0 | 27
N/C(Cc1nc(-c2ccc(Cl)cc2)cs1)=N/O | ? | / | -1 | / | 0 | 37*
Cc1ccc(NCC(=O)c2ccc([N+](=O)[O-])cc2)cc1 | / | 23 | / | / | / | /
COc1ccc(/C(N)=N/OC(=O)c2ccc(Br)o2)cc1 | 58* | 61 | 6 | 0 | 0 | 0
C[C@H]1CN([C@@H](C)CO)C(=O)c2cc(NC(=O)c3ccncc3)ccc2O[C@H]1CN(C)Cc1ccc(C(F)(F)F)cc1 | 4 | / | / | -1 | -1 | /
CC(C)CC#Cc1cnc2c(c1)C(=O)N([C@H](C)CO)C[C@H](C)[C@@H](CN(C)C(=O)c1ccccc1)O2 | -1 | / | / | -1 | 0 | /
Cc1cccc(C)c1OCC(=O)Nc1ccc2c(c1)OCCO2 | 43* | 35 | 6 | -3 | 0 | 18
C[C@H]1CN([C@@H](C)CO)C(=O)Cc2cc(NS(C)(=O)=O)ccc2O[C@H]1CN(C)C(=O)NC1CCCCC1 | 1 | / | / | -2 | 0 | /
C[C@H](CO)N1C[C@H](C)[C@@H](CN(C)Cc2ccc(C(F)(F)F)cc2)OCCCC[C@H](C)Oc2ccc(N(C)C)cc2C1=O | -4 | / | / | 22 | -1 | /
O=C(Nc1cccc2ccccc12)c1ccc(OC(=S)N2CCOCC2)cc1 | 45* | 42 | 7 | / | / | 15
